D2 PAM-1: human D2 receptor positive allosteric modulation; P14416; DiscoveRx D2 beta-arrestin cells, luminescence, 90 min; 100% = 57 uM dopamine signal; potentiation, % (test concentration not listed); 0.23% of 360,000 active; AID 624464; in the data active means potentiation above about 50%; inconclusive means mostly about 30% to 49%
Target sequence (P14416 whole entry, looked up): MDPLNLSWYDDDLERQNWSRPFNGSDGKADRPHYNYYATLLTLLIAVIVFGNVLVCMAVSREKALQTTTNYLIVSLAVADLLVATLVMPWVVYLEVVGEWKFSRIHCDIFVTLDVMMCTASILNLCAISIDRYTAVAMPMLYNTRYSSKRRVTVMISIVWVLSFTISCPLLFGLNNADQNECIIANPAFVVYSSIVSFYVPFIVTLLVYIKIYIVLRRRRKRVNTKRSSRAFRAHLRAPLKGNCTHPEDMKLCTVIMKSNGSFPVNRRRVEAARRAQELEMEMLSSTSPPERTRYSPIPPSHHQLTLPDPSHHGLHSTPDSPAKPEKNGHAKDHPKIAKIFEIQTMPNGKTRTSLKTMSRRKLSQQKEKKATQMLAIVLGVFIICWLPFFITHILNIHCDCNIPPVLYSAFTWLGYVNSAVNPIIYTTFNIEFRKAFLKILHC
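PathHunter beta-arrestin assay in DiscoveRx D2 cells. Compounds were added with an EC20 of dopamine (50 nM final) for 90 min at 37 deg C. Luminescence was read 1 h after detection reagent, with 57 uM dopamine as the EC100 control.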
D2 PAM-2: positively modulates the human D2 dopamine receptor allosterically; HEK293 T-REx D2, calcium flux, EC20 dopamine potentiation; potentiation, % at 10 µM; 0.34% of 340,000 active; AID 485347;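 active means potentiation over 3 SD above the plate norm, cut at about 30% in these data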; further: 0% is about no effect
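Calcium flux readout, no-wash dye, 1 read/s. Inducible HEK293 Trex D2 line, overnight 30 C. Compound alone 180 s (agonist flags), then EC20 dopamine, another 180 s to score potentiation.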
D2 ag-1: activates the human D2 dopamine receptor. HEK293 T-REx D2 cells, calcium flux agonist mode. 0.53% of 340,000 active. activation, % at 2 µM;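 active means activation over 3 SD above normal in the single-dose calcium agonist read, cut at about 30% in these data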; further: 0% is about no effect
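Agonism scored from kinetic calcium signal (1 read/sec, 180 s) following compound pin transfer, after a 10 s baseline. Cells: HEK293 Trex line expressing inducible D2 receptor coupled to calcium, dye-loaded after overnight culture at 30 C.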
D2 antag: D2 dopamine receptor (human) antagonism; P14416; HEK293 TREx D2 cells, calcium flux, dopamine EC80; inhibition, % at 10 µM; 2% of 340,000 active; in the data active means inhibition above about 30%; inactive means below that, where a call was filed; further: 0% is about no effect
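Antagonism is scored as inhibition of an EC80 dopamine-evoked calcium signal in a force-coupled, tetracycline-inducible HEK293 T-REx D2 line, with compound present 180 s before agonist.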
D2 ag-2: activates the human D2 dopamine receptor; P14416; DiscoveRx PathHunter D2 beta-arrestin, luminescence, 90 min; 100% = 57 uM dopamine signal; activation, % (no concentration beside the values); 0.084% of 360,000 active; AID 624465; in the data active means activation above about 40%; inconclusive means between about 15% and that limit
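Agonist mode: compounds alone added to overnight-plated D2 PathHunter cells for 90 min at 37 C, with 57 uM final dopamine (EC100) defining full response. Beta-arrestin recruitment detected by chemiluminescent reagent, read after 1 h at ambient temperature.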
Numbers without * were called inactive; u = inconclusive; x = no result given. The list is not random: actives were taken first. Their share in the collection is about 2.4%.

SMILES	D2 PAM-1	D2 PAM-2	D2 ag-1	D2 antag	D2 ag-2
CC(C)(C)NC(=O)c1ccc2c(c1)N(CC(=O)NC1CCCC1)C(=O)C(C)(C)O2	-20	-29	-1	53*	-1
Cn1c(=O)c2c(nc(N3CCN(c4ccc([N+](=O)[O-])cc4)CC3)n2C)n(C)c1=O	-5	3	0	34*	-19
COc1cc(CN2CCCC(CO)(Cc3ccccc3F)C2)ccc1O (configuration not stated)	-5	-6	0	14	-5
CCCCC1=CC2=C(c3ccco3)C(=O)C(C)(OC(=O)c3ccc(OC)cc3)C(=O)C2=CN1Cc1ccccc1 (configuration not stated)	10	-7	0	5	3
CCC(C)NC(=O)c1cnn2c(C)c3c(nc12)CCCC3 (configuration not stated)	4	33*	-2	14	-3
CCc1ccc(-c2nc(CN3CCCC(C(=O)N4CCN(c5cc(Cl)ccc5C)CC4)C3)c(C)o2)cc1 (configuration not stated)	x	2	0	x	x
Cc1ccc2oc(=O)c3cnn(CC(=O)N4CCN(c5cc(Cl)ccc5C)CC4)c3c2c1	x	22	0	x	x
COc1ccc(N2CCN(C(CNS(=O)(=O)c3cccs3)c3cccnc3)CC2)cc1 (configuration not stated)	-4	26	-1	12	-2
CCCCNc1c(-c2ccc(OC)c(SC3CCCCC3)c2)nc2ccc(C)cn12	-9	x	x	x	48*
CC(C)NCCOCCOc1ccc(Cl)cc1Br	-36	-29	0	67*	-3
O=C(Nc1nnc(C(F)(F)F)s1)c1ccc(Br)s1	-6	-18	19	35*	-10
COc1ccc(N(C(=O)CNC(=O)c2ccco2)C(C(=O)NC2CCCC2)c2cccnc2)cc1 (configuration not stated)	8	-1	1	5	-1
CCOC(=O)c1nc2nc(-c3cccs3)cc(C(F)(F)F)n2n1	-8	13	2	-4	3
Nc1cc(N)cc(-c2nc3ccccc3[nH]2)c1	53*	3	-1	27	6
CCCCNC(=O)N1CCOCCOCCN(C(=O)NCCCC)CCOCCOCC1	5	x	3	32*	-1
O=C(c1ccccc1O)N1N=C(C(F)(F)F)CC1(O)c1ccc([N+](=O)[O-])cc1 (configuration not stated)	-13	-7	1	-6	-7
CN(C(=O)c1ccncc1)c1nnc(-c2ccccn2)s1	9	-2	1	35*	2
CCCCCN(C(=O)CCC(=O)OCCOc1ccccc1Cl)c1c(N)n(CCCC)c(=O)[nH]c1=O	-11	-10	1	-1	-5
CCN(CC)c1ccc(/C=N/NC(=O)CNC(=O)c2ccc3c(c2)OCCO3)cc1	-18	-19	0	33*	-8
Cc1ccccc1N1CCN(Cc2cc3c(cc2[N+](=O)[O-])OCO3)CC1	-41	0	0	-20	5
COC(=O)C(Cc1ccccc1)NC(=O)CCNC(=O)c1ccc(Br)cc1 (configuration not stated)	-5	40*	x	x	-1
COc1cccc(-c2cc3c(-n4cccc4)ncnc3o2)c1	-15	9	-1	37*	-3
Cc1ccc(N2CCN(C(=O)c3cnn(-c4ccc(F)cc4F)c3C3CCN(C(=O)OC(C)(C)C)CC3)CC2)c(C)c1	x	3	3	x	x
Cc1cc(C)n(CCCNC(=O)C(C)(C)Oc2ccc(Cl)cc2)n1	-13	6	0	31*	0
COc1ccc(C2Nc3ccccc3C(=O)N2NS(=O)(=O)c2ccccc2)cc1 (configuration not stated)	0	6	0	39*	1
SMILES	D2 PAM-1	D2 PAM-2	D2 ag-1	D2 antag	D2 ag-2
COC(=O)c1cc(NC(=O)CC2SCCNC2=O)cc(C(=O)OC)c1 (configuration not stated)	-1	3	0	35*	4
c1ccc(CCNCCCOc2cccc3ccccc23)cc1	-27	1	1	35*	-7
CC1=C(C)CC(C(=O)Nc2nc(-c3ccc(C)cc3C)c(C)s2)C(C(=O)O)C1 (configuration not stated)	60*	-5	0	-8	4
Cc1ccc(C(=O)Nc2ccccn2)cc1S(=O)(=O)N1CCOCC1	-12	0	0	35*	2
CCc1nc2ccc(C(=O)N(C)Cc3ccco3)cn2c1N(C)CCCc1ccccc1	-8	x	x	x	-1
Cc1cccc(C(=O)NCCCNC(=O)c2cccc(C)c2)c1	-13	-6	0	7	-3
Cn1nnnc1SCC(=O)N1CCCc2ccccc21	-3	-5	0	41*	-3
CCOC(=O)C1CCCN(C(=O)c2cc(Cl)ccc2Cl)C1 (configuration not stated)	2	-6	-1	31*	0
CCCn1cc(S(=O)(=O)c2ccccc2)c(=O)c2cc(F)c(N3CCCCCC3)cc21	x	-6	-2	x	x
O=C(/C=C/c1ccc(S(=O)(=O)N2CCOCC2)cc1)N1CCN(c2ccc(F)cc2)CC1	-4	6	-2	5	2
COc1ccc2[nH]c3c(c2c1)CCN1C(=O)N([C@@H](C)C(=O)NC2CCN(Cc4ccccc4)CC2)C(=O)[C@]31C	-61	-5	-1	7	-2
CC(=O)Nc1nonc1-c1nnc(SCC(=O)Nc2cc(C)ccc2C)n1-c1ccccc1	x	-18	0	x	x
O=C(Cc1ccc(NC(=O)N2CCCCc3ccccc32)cc1)Nc1ccccc1Br	x	4	0	x	x
CC(=O)c1cccc(NC(=O)c2c(-c3ccccc3)c(-c3ccccc3)nn(C)c2=O)c1	x	-3	-1	x	x
COCCCNC(=O)CN(c1cc(Cl)ccc1OC)S(=O)(=O)c1ccc(C)c([N+](=O)[O-])c1	-2	10	0	1	-3
O=C1c2ccccc2C(O)N1Cc1cccs1 (configuration not stated)	-1	5	0	47*	-3
Cc1ccc(Cl)cc1NC(=O)C1CCN(C(=O)c2cnn(-c3ccccc3)c2-n2cccc2)CC1	x	-12	1	x	x
COc1ccc2c(c1)C1=NN(/C(C)=C/C(C)=O)C(c3ccc(F)cc3)C1CC2 (configuration not stated)	51*	-3	1	-1	6
CCc1ccc(NC(=S)NC2CC3CCCC(C2)N3Cc2cccs2)cc1 (configuration not stated)	-29	-25	1	64*	0
Cc1ccc(C)c(Cn2c(=O)n(-c3ccccc3)c(=O)c3c4c(sc32)CCCC4)c1	x	2	-1	x	x
Cc1cc(C)cc(NC(=S)N(CCCN2CCN(C)CC2)Cc2cccs2)c1	1	x	1	1	0
CC(C)N1CCN(S(=O)(=O)c2ccccc2)CC1	2	1	2	1	-1
CCC1(c2ccc(F)cc2)NC(=O)N(CC(=O)N2CCOCC2)C1=O (configuration not stated)	-1	-7	-1	13	-1
COC(=O)c1ccsc1NC(=O)CS(=O)(=O)c1ccccc1	-12	-12	0	31*	-1
Cc1ccc(C)c(SCC(=O)Nc2cc(S(=O)(=O)N3CCOCC3)ccc2C)c1	-2	-5	0	53*	-5
CCSC1=NSC2=NC(=O)/C(=C\c3coc4ccccc4c3=O)C(=N)N12	u	-7	100*	12	-1

Source: PubChem BioAssay (National Center for Advancing Translational Sciences (NCATS))
